# An excerpt weighted towards active compounds, which were near 3.6% of everything screened.
# Pf apPOL inh: Pf-apPOL DNA polymerase inhibition | inhibition, % at 10 µM | Recombinant Pf-apPOL, molecular beacon fluorescence, 1.5 h | AID 1794808 | 210,000 tested, 0.25% active
# mHTT-CaM PPI inh: inhibitors of human mutant huntingtin-calmodulin interaction; 190,000 tested, 3.6% active; P42858; AlphaScreen His-mHTT/GST-CaM binding, luminescence; inhibition, % at 15 µM;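 note: 0% = both proteins with DMSO and 100% = one protein alone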
# * marks the source's active call; other numbers are inactive results; · = no result given. Cut-off read from the data, not from the text of the source: active = inhibition above about 50%; inactive = the rest.
SMILES,Pf apPOL inh,mHTT-CaM PPI inh
Cc1ccccc1NC(=O)c1csc(-c2ccc(N3CCCCC3)nc2)n1,0,-6
O=C(CSc1nc2ccccc2[nH]1)Nc1cc(C(F)(F)F)ccc1Cl,-4,50*
CCCCc1ccc(NC=C(C#N)c2nc(-c3cc4ccccc4oc3=O)cs2)cc1,-4,9
COc1ccc(C(=O)C=Cc2ccc(OC)c(OC)c2)c(OC)c1,-16,13
O=C(Nc1ccc(F)c(Cl)c1)c1cc(S(=O)(=O)NCCc2ccccc2)ccc1F,-6,76*
N#Cc1c(N=Cc2cccnc2)sc2c1CCCC2,-5,55*
CN(C)C(=O)C1CCN(c2nc3ccc(-c4cncnc4)nc3s2)CC1,0,5
O=C(O)c1ccc(CN2C(=O)c3cccnc3C2=O)cc1,-8,5
Cc1ccccc1NC(=O)CCC(=O)N1CCCn2nc(-c3cccn3C)cc21,-2,31
CN(C)c1ccc(C(=O)N2CCCC(c3ccnc(Nc4ccc(F)cc4)n3)C2)cc1 (configuration not stated),-3,88*
CCN1C(=O)Cc2cc(C(=O)N3CCN(c4ccccc4Cl)CC3)ccc21,-6,27
CN1C(=O)C2CCCCN2c2ccc(C(=O)NCc3ccccc3)cc21 (configuration not stated),-5,-7
Clc1ccccc1C1CC(c2ccco2)=Nc2ccccc2S1 (configuration not stated),-2,51*
O=C1NC(=Nc2ccc(F)cc2)S/C1=C/c1cccs1,1,12
COc1ccccc1C=C1Oc2c(ccc3c2CN(Cc2cc(OC)c(OC)c(OC)c2)CO3)C1=O,-18,55*
CCCn1ncc(N2CCC(C(=O)NCc3ccc(F)cc3)CC2)cc1=O,0,-8
Cc1cc(C)c2c(=O)[nH]c(SCC(=O)c3ccc(O)c(O)c3)nc2n1,-4,6
Cc1ccc(Cc2c(C)nc3nc(SCC(=O)NC4CC4)nn3c2C)cc1,-2,3
CC(C)C[C@@H](COc1ccccc1)N1CCN(CCc2ccccc2)CCC1=O,-10,84*
Cc1ccccc1-c1csc2c(=O)n(Cc3ccccn3)cnc12,-4,-6
COc1ccc(O)c(/C=C2\C(=O)Nc3ccc(Br)cc32)c1,-7,91*
O=C(Nc1ccc2nc(-c3ccco3)c(-c3ccco3)nc2c1)N1CCSCC1,2,84*
CCN(CC)CCSc1nnc2c3ccccc3n(CC(N)=O)c2n1,-2,-4
COc1ccc(OC)c(C2C3=C(CC(C)(C)CC3=O)NC3=C2C(=O)c2ccccc23)c1 (configuration not stated),-5,41
Cc1cnc(-n2nnc(C(=O)N3c4ccccc4CC3C)c2C)s1 (configuration not stated),-6,-20
SMILES,Pf apPOL inh,mHTT-CaM PPI inh
CCOc1cc([N+](=O)[O-])cc(/C=C2\SC(=O)NC2=O)c1O,71*,6
COc1ccc(-c2cn3c(n2)c(=C2CCCN2)c(=O)n3-c2ccccc2)cc1,-7,63*
O=C(NC(NCc1cccnc1)C(Cl)(Cl)Cl)c1cccc([N+](=O)[O-])c1 (configuration not stated),0,5
CC(=O)NCc1csc(C2CCN(S(=O)(=O)c3cccc(F)c3)CC2)n1,-3,11
Cc1ccc(Cn2cc(CCC(=O)NCc3ccco3)c3ccccc32)cc1,-14,15
COc1cc(OC)cc(C2=Cc3ccccc3C(CC(C)=O)N2c2ccc(C#CCCO)cc2)c1 (configuration not stated),-4,-9
O=[N+]([O-])c1ccccc1CN1CCCCCCC1,-3,-1
COCC(=O)N1CCN(c2ccc(N3CCCCC3C)nn2)CC1 (configuration not stated),-2,-3
O=C(Nc1cccc(N=Cc2cc(Cl)cc([N+](=O)[O-])c2O)c1)c1ccco1,2,68*
c1ccc(CN2CCN(Cc3nc4ccccc4[nH]3)CC2)nc1,-3,-8
Cc1ccc2c(c1)NC(C)(C)c1ssc(=Nc3ccc(Cl)cc3Cl)c1-2,·,62*
CCN1C(=O)C(O)(CC(=O)c2ccccc2OC)c2ccccc21 (configuration not stated),1,0
COc1ccc(C2=N/C(=C\c3ccccc3)C(=O)O2)cc1[N+](=O)[O-],3,1
CC(C)C[C@@H](COCc1ccc(Cl)cc1)N1CCN(C(=O)c2ccc(C(F)(F)F)cc2)CCC1=O,-1,99*
CCOc1cccc2c1OC1(CCCCC1)N1N=C(c3cccs3)CC21 (configuration not stated),-21,22
O=c1c2ccccc2nc2c3ccccc3c(NCc3ccccn3)nn12,0,81*
Cc1ccc2c(c1)N(c1ccc(C)c(F)c1)C=C(C#N)S2(=O)=O,-2,-5
O=C(O)c1c2c(nc3ccccc13)CCN(S(=O)(=O)c1ccc(Cl)cc1)C2,-13,-6
O=C(NCc1ccc(N2CCCC2)cc1)c1cccc(N2CCNC(c3ccccc3)C2)n1 (configuration not stated),-1,82*
COc1ccc(N=C2C(=O)Nc3ccc(Br)cc32)cc1,5,26
Cc1cc(C)c(S(=O)(=O)NC(C)(C)C)cc1N(C)S(=O)(=O)c1ccc(Cl)cc1,-3,-3
Cc1cc(NC(=O)c2noc3c2CCCCC3)nn1Cc1ccc(Cl)cc1,-4,-8
CCOc1ccccc1NC(=O)N1CCC2(CC1)NC(=O)c1ccccc1N2CC,-2,1
COc1ccc(OC)c(CNC(=O)c2ccnc(N3CCNC(c4ccccc4)C3)c2)c1 (configuration not stated),-2,15
COc1ccc(CCN2CC(C(=O)NCc3cc(F)ccc3F)CC2=O)cc1OC (configuration not stated),-3,5
SMILES,Pf apPOL inh,mHTT-CaM PPI inh
Cc1cccc(-n2c(N)c(C#N)c3nc4ccccc4nc32)c1,2,-4
COC(=O)C1=C(NC(=O)c2ccc(N3C(=O)CCC3=O)cc2)CCS1,1,-9
NC(=O)c1ccc(NS(=O)(=O)c2ccccc2[N+](=O)[O-])cc1,-2,3
COc1ccc(CC(C)(O)CNC(=O)c2ccc(F)cc2Cl)cc1 (configuration not stated),-2,-9
Cc1ccc(N2C(=O)CSC2c2ccc([N+](=O)[O-])cc2)cc1 (configuration not stated),0,8
CC(=O)c1c(C)oc2c1c1c(c3ccccc32)OCN(C2CC(C)(C)NC(C)(C)C2)C1,7,78*
CCc1cc(C(=O)N2CCN(c3cc(C)ccc3C)CC2)nc2ccnn12,1,54*
NC(=S)NN=Cc1ccccc1O,39,85*
COc1cc(O)c(CN2CCCC2)c2oc(-c3ccccc3)cc(=O)c12,0,3
COc1nccnc1NS(=O)(=O)c1ccc(NC(=O)COc2cc(C)c(Cl)c(C)c2)cc1,9,50*
CC1CCN(C(=O)CN2C(=O)C3CCCN3C(=O)c3cc(F)ccc32)CC1 (configuration not stated),-8,-5
CCc1nn(-c2ccc(Cl)c(Cl)c2)c(CC)c1C(=O)N1CCN(CC)CC1,-10,66*
